According to PubChem BioAssay AID1053115 (Broad Institute, 2014):
Potency and affinity values are given separately. Activity calls are given as the source filed them.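 The calls were made as follows: active = cytotoxic compounds whose fitted half-maximal concentration is at most twice the top valid tested dose; inconclusive = flat curve showing 30 to 70% signal loss, or poor fit; inactive = the rest.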

Test: viability loss in A549 lung cells – cell-based, 24 h, CellTiter-Glo luminescence, cherry-picks, cytotoxicity control, dose response (AID 1053115)
Settings: CellTiter-Glo ATP luminescence; series mostly up to 30 µM; activity change, negative = cytotoxicity: at the top concentration

Structure (SMILES)	activity change, negative = cytotoxicity
COc1ccccc1CN1CC[C@@H]2[C@H]1c1cc(-c3ccc(C(=O)N(C)C)cc3)ccc1N[C@@H]2CO	0.92% (inactive)
C[C@@H](O)C#Cc1ccc2c(c1)O[C@@H](CN(C)Cc1cccnc1)[C@@H](C)CN([C@@H](C)CO)S2(=O)=O	12.4% (inactive)
C[C@H](O)C#Cc1ccc2c(c1)O[C@@H](CN(C)Cc1ccccc1)[C@@H](C)CN([C@@H](C)CO)S2(=O)=O	3.63% (inactive)
CN1CCN(C(=O)c2cc3c(c(-c4cccc(C#CCC5CCCC5)c4)n2)[C@@H](CCO)N(S(=O)C(C)(C)C)C3)CC1 (stereo partly specified)	-2.55% (inactive)
Cc1ccc(S(=O)(=O)N(C)C[C@H]2Oc3cc(C#Cc4ccncc4)ccc3S(=O)(=O)N([C@@H](C)CO)C[C@H]2C)cc1	-17.2% (inactive)
C[C@H](O)C#Cc1ccc2c(c1)O[C@H](CN(C)Cc1ccccc1)[C@@H](C)CN([C@H](C)CO)S2(=O)=O	14.5% (inactive)
CN1c2ccc(C#Cc3cccnc3)cc2[C@H]2[C@H](CCN2C(=O)C2CCCCC2)[C@@H]1CO	5.27% (inactive)
CN1c2ccc(C#Cc3cccnc3)cc2[C@H]2[C@H](CCN2C(=O)C2CCC2)[C@@H]1CO	8.82% (inactive)
CN1c2ccc(C#Cc3cccnc3)cc2[C@H]2[C@H](CCN2C(=O)C2CCCCC2)[C@H]1CO	-14.6% (inactive)
C[C@@H]1CN([C@H](C)CO)S(=O)(=O)c2ccc(C#C[C@@H](C)O)cc2O[C@H]1CN(C)Cc1ccccc1	-5.37% (inactive)
Cc1noc(C)c1S(=O)(=O)Nc1ccc2c(c1)C(=O)N([C@@H](C)CO)C[C@@H](C)[C@H](CN(C)S(=O)(=O)c1cccs1)O2	-4.84% (inactive)
